Measurements taken from PubChem BioAssay (NCI).
Compounds without any hit were thinned out: in the full panel of roughly 83,000, 20% have a hit.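 Step 1: grow cells in 96-well plates. Step 2: add test compound at a single concentration. Step 3: incubate 48 h. Step 4: record percent growth.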 Values without a mark were called inactive. Activity calls are given as the source filed them. How the source made its calls: active means growth percent below 10; inactive means the rest.

Tests used:
Test in all cases: NCI-60 one-dose screen, 48 h (100 = growth as untreated, 0 = no growth, -100 = all killed)
Settings in all cases: 10 µM unless noted
NCI-H23 lung = tested on: NCI-H23 lung
NCI-H226 lung = tested on: NCI-H226 lung
HOP-62 NSCLC = tested on: HOP-62 NSCLC
NCI-H460 lung = tested on: NCI-H460 lung
HOP-92 NSCLC = tested on: HOP-92 NSCLC
NCI-H522 lung = tested on: NCI-H522 lung
A549/ATCC NSCLC = tested on: A549/ATCC NSCLC
786-0 renal = tested on: 786-0 renal
COLO 205 colon = tested on: COLO 205 colon

Row | SMILES | growth (NCI-H23 lung) | growth (NCI-H226 lung) | growth (HOP-62 NSCLC) | growth (NCI-H460 lung) | growth (HOP-92 NSCLC) | growth (NCI-H522 lung) | growth (A549/ATCC NSCLC) | growth (786-0 renal) | growth (COLO 205 colon)
1 | COc1ccc(C(=O)/C=C/c2c(C(F)(F)F)nc3ccccn23)cc1OC | 0.445% (active) | 79.4% | 11.1% | -33.6% (active) | 5.04% (active) | 10.8% | 43.1% | 10.3% | -1.6% (active)
2 | O=S(=O)(NCCNc1nccc(-c2c(-c3ccc(F)c(O)c3)nc3occn23)n1)c1ccc(Cl)cc1 | 80.3% | 102% | 101% | 76.7% | 70.4% | 76.6% | 77.9% | 109% | 67.7%
3 | N#Cc1ccc2c(c1)C(=O)c1c-2n(CCCN)c(=O)c2cc([N+](=O)[O-])ccc12 | -57.6% (active) | -71.6% (active) | -89.5% (active) | -100% (active) | -2.3% (active) | -72.2% (active) | -100% (active) | -90% (active) | -100% (active)
4 | CSc1oc(C)nc1[P+](c1ccccc1)(c1ccccc1)c1ccccc1 | 30% | 67.6% | 87.6% | 37.3% | 59.9% | 56.5% | 61.8% | 89.3% | 7.5% (active)
5 | Cc1ccccc1/C=C/C(=O)c1cccc(OCCCOc2cccc(C(=O)/C=C/c3ccccc3C)c2)c1 | 88.5% [3 µM] | 88.9% [3 µM] | 114% [3 µM] | 99.8% [3 µM] | 85.9% [3 µM] | 80.5% [3 µM] | 86% [3 µM] | 103% [3 µM] | 110% [3 µM]
6 | O=C1/C=C/[C@@H](O)[C@@H]2C[C@@H](O)C[C@H]2/C=C/CCC[C@H](CCc2ccccc2)O1 | 13.3% | -28.6% (active) | 30.1% | 15.5% | -16.5% (active) | 7.89% (active) | 16.6% | -54.7% (active) | -72.5% (active)
7 | c1cc2c(ccc3[nH]c(-c4ccc5[nH]ncc5c4)c4c(c32)CCCC4)n1 | 74.3% | 58.6% | 42.5% | 22.3% | 40% | 47.4% | 32.5% | 56% | 58%
8 | CCOC(=O)c1c(NC(=O)c2cccc(C(F)(F)F)c2)sc2c(CN(C)C)c(O)ccc12 | 93.1% | 101% | 96.7% | 2.61% (active) | -1.17% (active) | 71.9% | 60.8% | 12.1% | 19%
9 | CCC1=C[C@@H]2C[C@]3(C(=O)OC)c4[nH]c5ccccc5c4CC[N@+](CC(=O)Nc4cc5c(cc4OC)N(C)[C@H]4[C@@](O)(C(=O)OC)[C@H](OC(C)=O)[C@]6(CC)C=CCN7CC[C@]54[C@@H]76)(C2)[C@H]13 | 104% | 98.7% | 99.5% | 109% | 88% | 92.4% | 100% | 99.1% | 104%
10 | Cc1cn(-c2cc(NC(=O)c3cccc(C#Cc4cccc5[nH]nc(N)c45)c3)cc(C(F)(F)F)c2)cn1 | 37.1% | 22.1% | 55.5% | 30.5% | -16.6% (active) | 39.9% | 45.4% | 26.5% | 18.6%
11 | CCCNC(=O)Nc1ccc2cc3ccc(NC(=O)NCCC)cc3nc2c1 | 86.4% | 90.7% | 81.8% | 104% | 79.2% | 79% | 95.9% | 82.3% | 99.3%
12 | CCOC(=O)C1=C(N)Oc2c(sc3c(F)cccc23)C1c1ccc(O)cc1 (stereo not drawn) | 30.8% | 55.2% | 55.4% | 30.4% | 34.6% | 26.9% | 40.5% | 59.6% | 79.5%
13 | CC(C)c1ccc(C(=O)Nc2nc3ccc(O)c(CN(C)C)c3s2)cc1 | 88.9% | 97.1% | 93.4% | 59.5% | 81.7% | 79.4% | 80.6% | 89.9% | 84.7%
14 | Cc1cccc(/C=C/c2c(C(=O)/C=C/c3ccccc3)c(C)nc3ccccc23)c1 | -57.9% (active) | -16.5% (active) | -48.1% (active) | -71.8% (active) | -1.2% (active) | -58.7% (active) | – | -55.5% (active) | -61.8% (active)
15 | CCN(C)S(=O)(=O)Nc1cccc(Nc2ncnc3cc(NC(=O)CCl)ccc23)c1Cl | -27.1% (active) | 6.77% (active) | -50.1% (active) | -22.5% (active) | 24.6% | -70.6% (active) | – | -82.8% (active) | -33.9% (active)
16 | COc1cc(-c2cncn2-c2ccc(-c3nc4ccc(F)cc4s3)cc2)ccc1F | 71% | 85.2% | 102% | 35.4% | 94.3% | – | 69.1% | 90.8% | 82.7%
17 | COC(CC(F)F)c1cn(S(=O)(=O)c2ccc(C)cc2)c2ccccc12 (stereo not drawn) | 52% | 75.9% | 34.1% | 11.6% | 40.8% | 42.7% | 33.9% | 35.3% | 3.62% (active)
18 | O=C(Nc1ccccc1)Nc1ncnc2c1ncn2-c1ccc(Cl)cc1 | 88.5% | 65% | 75.4% | 46.3% | 97.3% | 85.4% | 83.7% | 46.9% | 86.8%
19 | O=C(c1nn(-c2ccccc2)c2c1CC(NCc1ccc(F)cc1)CC2)N1CCCCC1 (stereo not drawn) | 95.3% | 103% | 114% | 117% | 92.5% | 89.3% | 103% | 96.4% | 108%

Row | SMILES | growth (NCI-H23 lung) | growth (NCI-H226 lung) | growth (HOP-62 NSCLC) | growth (NCI-H460 lung) | growth (HOP-92 NSCLC) | growth (NCI-H522 lung) | growth (A549/ATCC NSCLC) | growth (786-0 renal) | growth (COLO 205 colon)
20 | CN(C)CCNC(=O)c1cc2c3cc(Cl)ccc3[nH]c2c2ncccc12 | 32.5% | 25% | 24.4% | -0.295% (active) | 2.92% (active) | 21.2% | 9.53% (active) | 11.4% | -17.9% (active)
21 | N#Cc1c(-c2ccccc2)[nH]c2ncc(-c3ccccc3)n2c1=O | 76.9% | 86.3% | 75.6% | 91.1% | 80.7% | 76.9% | 90.6% | 92.3% | 94.7%
22 | Cc1ccc(C)n1-c1ccccc1-n1c(C)ccc1C | 107% | 97.8% | 112% | 105% | 92.4% | 96.5% | 101% | 101% | 114%
23 | NC(=O)c1c(NC(=O)c2ccc3ccccc3c2)sc2c1CCC(=O)C2 | 35.4% | 91.8% | 99.9% | 92.6% | 83.6% | 10.5% | 95.5% | 99.6% | 58.4%
24 | C#CCOc1ccc2ncnc(Nc3ccc(NC(=O)C=C)cc3)c2c1 | 2.09% (active) | 97.7% | 78.5% | 24.1% | -36.8% (active) | -75.7% (active) | 80% | -37.7% (active) | -57.6% (active)
25 | CCOC(=O)c1c2c(n3cccc(F)c13)C(=O)c1ncccc1C2=O | -0.249% (active) | -6.38% (active) | -37.4% (active) | -22.1% (active) | 38.5% | 1.44% (active) | -9.79% (active) | -17.3% (active) | 7.04% (active)
26 | Clc1ccc2c(c1)C(c1c[nH]c3ccccc13)(c1c[nH]c3ccccc13)CCO2 | 93.5% | 79.7% | 46.4% | 85.3% | 43.1% | -62.7% (active) | 24.6% | 80.8% | 51.4%
27 | CN1C(=O)/C(=C\c2c(Cl)cccc2Cl)c2ccccc21 | 90.7% | 100% | 86.5% | 103% | 83.4% | 83.3% | 88% | 84.3% | 113%
28 | N#Cc1nc(-c2ccc(F)cc2)oc1S(=O)(=O)N1CCOCC1 | 70.3% | 81.7% | 101% | 107% | 94.6% | -33.8% (active) | 107% | 87.6% | -36.4% (active)
29 | COCCOc1cc2ncnc(N3CCN(c4ncc(S(=O)(=O)N5CCCCC5)cn4)CC3)c2cc1OCCOC | 91.5% | 97.2% | 118% | 103% | 89.5% | 84.4% | – | 108% | 121%
30 | CC1CN(S(=O)(=O)c2oc(-c3ccc(Cl)cc3)nc2C#N)CC(C)O1 (stereo not drawn) | 77.8% | 87.4% | 101% | 103% | 76.3% | -16.2% (active) | 100% | 79% | 2.95% (active)
31 | O=S(=O)(NCCCNc1nccc(-c2c(-c3ccc(F)c(O)c3)nc3sccn23)n1)c1ccccc1 | 58.3% | 97.7% | 89.1% | 62.2% | 55.4% | 52.1% | 63.8% | 87.2% | 30.4%
32 | Cc1ccc2c(n1)C(=O)C(Br)=C(C1CCCC1)C2=O | 92.4% | 94.3% | 84% | 110% | 98.4% | 83.6% | 94.4% | 101% | 52%
33 | Cn1cc(-c2csc(-c3c[nH]c4ccc(Br)cc34)n2)c2ccnc(Cl)c21 | 62.1% | 59.4% | 101% | 9.96% (active) | 64.2% | 56.3% | 42.4% | 47% | 42.5%
34 | C#Cc1c2c(c(OC)c3c1OCO3)[C@H]([C@H]1OC(=O)c3c1ccc(OC)c3OC)N(C)CC2 | 86% | 98% | 71.8% | 96% | 91.2% | – | 65.5% | 95.4% | 79.7%
35 | Cc1[nH]c(C(=O)Nc2ccccc2OC2CCNCC2)c(Cl)c1Cl | 42.8% | 98.6% | 11.4% | 5.07% (active) | -2.05% (active) | -24.7% (active) | 27.3% | -56.6% (active) | -9.94% (active)
36 | COc1cc2oc(-c3cccc(NC(=O)c4ccccc4)c3)cc(=O)c2c(OC)c1OC | 72.9% | 81.4% | 78.4% | 78.7% | 47.6% | 49.3% | 68.9% | 78.1% | 84.4%
37 | CCC(C(=O)[C@@H](C)[C@@H](O)[C@H](C)[C@@H]1O[C@@H]([C@@H](CC)C(=O)ONC(=O)c2ccccc2)CC[C@@H]1C)[C@H]1O[C@]2(C=CC(=O)[C@]3(CC[C@@](C)([C@H]4CC[C@](O)(CC)[C@H](C)O4)O3)O2)[C@H](C)C[C@@H]1C (stereo partly drawn) | -49.7% (active) | 42% | 26.5% | -57.8% (active) | -62.2% (active) | -25.9% (active) | -19.6% (active) | 9.1% (active) | -26% (active)
